Laboratory results: PubChem BioAssay (Tox21)
Inconclusive results are not listed. Active and inactive are the calls of the source. Unless noted, calls come from the whole dose curve; as a rule, active = well fitted curve in the direction sought with a large enough effect in the repeat runs; inconclusive = weak or mixed curves; inactive = flat fitted curve, though single readings scatter.

What was measured:
[1] = qHTS assay to test for compound auto fluorescence at 535 nm (green) in HEK293 cells (AID 720680)
[2] = qHTS assay to test for compound auto fluorescence at 460 nm (blue) in HEK293 cell free culture (AID 720681)
Summary of the method: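 Compounds were added to cell-free DMEM with 10% FBS and fluorescence read directly. The blue channel used 405 nm excitation and 460 nm emission, with triamterene as the reference fluorophore.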

[3] = qHTS assay to test for compound auto fluorescence at 590 nm (red) in HEK293 cell free culture (AID 720683)
Summary of the method: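 Cell-free wells of DMEM with 10% FBS received compound, and intrinsic fluorescence was read at excitation/emission 540/590 nm. Values expressed as equivalence to Rose Bengal sodium.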

[4] = qHTS assay to test for compound auto fluorescence at 460 nm (blue) in HepG2 cell free culture (AID 720685)
Summary of the method: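 Cell-free plates of MEM plus 10% FBS received 23 nL compound or DMSO vehicle; blue-channel (405/460 nm) intensity scored against triamterene as reference fluorophore.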

[5] = qHTS assay to test for compound auto fluorescence at 535 nm (green) in HepG2 cell free culture (AID 720686)
[6] = qHTS assay to test for compound auto fluorescence at 460 nm (blue) in HepG2 cells (AID 720687)
Summary of the method: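 HepG2 cells in MEM with 10% FBS, attached overnight at 37 C, were exposed to compound or DMSO for 1 hr at 37 C, 5% CO2. Blue fluorescence was read at 405/460 nm, with triamterene as reference fluorophore.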

[7] = target: Glucocorticoid receptor (Homo sapiens) (UniProt P04150); test: qHTS assay to identify small molecule agonists of the glucocorticoid receptor (GR) signaling pathway (AID 720691; active = well fitted activation curve with a large enough effect in the signal ratio in the repeat runs, not every such curve was filed as active; the % refers to the signal ratio)
Sequence of Glucocorticoid receptor (Homo sapiens) (P04150 whole entry, looked up): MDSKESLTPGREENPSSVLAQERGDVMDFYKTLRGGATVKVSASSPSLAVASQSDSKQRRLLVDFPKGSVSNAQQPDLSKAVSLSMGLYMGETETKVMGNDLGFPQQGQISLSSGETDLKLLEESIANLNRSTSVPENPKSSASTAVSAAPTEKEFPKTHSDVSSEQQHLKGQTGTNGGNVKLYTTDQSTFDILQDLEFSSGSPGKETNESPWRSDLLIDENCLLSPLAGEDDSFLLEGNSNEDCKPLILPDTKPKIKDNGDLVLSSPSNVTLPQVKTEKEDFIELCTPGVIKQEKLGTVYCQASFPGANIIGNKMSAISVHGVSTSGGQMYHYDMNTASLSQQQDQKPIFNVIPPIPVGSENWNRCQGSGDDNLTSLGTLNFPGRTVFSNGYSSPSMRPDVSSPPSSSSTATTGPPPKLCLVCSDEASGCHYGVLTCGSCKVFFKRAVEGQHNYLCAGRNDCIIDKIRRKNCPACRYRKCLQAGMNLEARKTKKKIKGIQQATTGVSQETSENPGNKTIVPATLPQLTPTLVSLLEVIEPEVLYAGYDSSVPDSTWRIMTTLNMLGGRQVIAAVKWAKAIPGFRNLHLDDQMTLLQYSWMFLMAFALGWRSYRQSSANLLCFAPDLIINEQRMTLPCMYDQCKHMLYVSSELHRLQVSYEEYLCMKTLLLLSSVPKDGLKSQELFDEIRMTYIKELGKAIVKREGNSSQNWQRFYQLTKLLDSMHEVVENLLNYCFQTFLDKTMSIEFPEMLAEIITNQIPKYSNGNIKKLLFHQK
Summary of the method: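 HeLa GR-bla reporter line; cells pre-incubated 4 h, compound in DMSO 18 h at 37 C; LiveBLAzer B/G FRET substrate 2 h RT; fluorescence intensity read-out.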

[8] = target: Glucocorticoid receptor (Homo sapiens) (UniProt P04150); test: qHTS assay to identify small molecule antagonists of the glucocorticoid receptor (GR) signaling pathway (AID 720692; active = well fitted inhibition curve with a large enough effect in the signal ratio in the repeat runs, not every such curve was filed as active; the % refers to the signal ratio)
Summary of the method: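 Read-out: beta-lactamase FRET substrate fluorescence, 2 h at room temperature, in HeLa cells stably carrying a GRE-driven bla reporter. Compounds were co-incubated with 5 nM dexamethasone agonist (final) for 18 h at 37 C.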

[9] = qHTS assay to test for compound auto fluorescence at 590 nm (red) in HepG2 cell free culture (AID 720684)
Summary of the method: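 Auto fluorescence equivalency versus Rose Bengal sodium, red channel Ex/Em 540/590 nm; compounds in cell-free MEM/10% FBS; DMSO vehicle control.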
% is set by controls: 0 for no effect and ±100 for the full control effect.

CCOC(=O)Nc1ccc2c(c1)N(C(=O)CCN1CCOCC1)c1ccccc1S2
inactive: fluorescence, % of fluorescein [1] 0.023% [at 18.6 µM] | fluorescence, % of fluorescent control [2] 0.0825% [at 18.6 µM] | fluorescence, % of fluorescent control [3] -0.268% [at 18.6 µM] | fluorescence, % of fluorescent control [4] 0.0956% [at 18.6 µM] | fluorescence, % of fluorescein control [5] -0.013% [at 18.6 µM] | fluorescence, % of fluorescent control [6] -0.0127% [at 18.6 µM] | Potency [7] | Potency [8]

CCOC(=O)[C@H](CCc1ccccc1)N[C@@H](C)C(=O)N1CCC[C@H]1C(=O)O
inactive: outcome [1] | Potency [2] | outcome [3] | outcome [9] | Potency [4] | outcome [5] | Potency [6] | Potency [7] | Potency [8]

NC(=S)Nc1cccc2ccccc12
inactive: fluorescence, % of fluorescein [1] 0.198% [at 3.72 µM] | fluorescence, % of fluorescent control [2] -0.0083% [at 3.72 µM] | fluorescence, % of fluorescent control [3] -0.0289% [at 3.72 µM] | fluorescence, % of Rose Bengal [9] -0.172% [at 3.72 µM] | fluorescence, % of fluorescein control [5] 0.006% [at 3.72 µM] | fluorescence, % of fluorescent control [6] -0.0944% [at 3.72 µM] | activation [7] -4.91% [at 6.9 µM] | activity change, negative = inhibition [8] -3.43% [at 7.04 µM]

NS(=O)(=O)c1cc2c(cc1Cl)NC(CSCc1ccccc1)=NS2(=O)=O
inactive: fluorescence, % of fluorescein [1] -0.0376% [at 18.6 µM] | fluorescence, % of fluorescent control [2] -0.0458% [at 18.6 µM] | fluorescence, % of fluorescent control [3] 0.107% [at 18.6 µM] | fluorescence, % of Rose Bengal [9] 0.12% [at 18.6 µM] | fluorescence, % of fluorescein control [5] -0.0451% [at 18.6 µM] | fluorescence, % of fluorescent control [6] 0.19% [at 18.6 µM] | Potency [7] | Potency [8]

N#CC1(O)CCCCC1
inactive: outcome [1] | Potency [2] | outcome [3] | outcome [9] | Potency [4] | outcome [5] | Potency [6] | Potency [7]

CC(C)=CCC/C(C)=C/C(=O)O
inactive: outcome [1] | Potency [2] | outcome [3] | outcome [9] | Potency [4] | outcome [5] | Potency [6] | Potency [7] | Potency [8]

C=C(C)C(=O)OCCC(C)OC(=O)C(=C)C (stereo not drawn)
inactive: outcome [1] | Potency [2] | outcome [3] | Potency [4] | outcome [5] | Potency [6] | Potency [7] | Potency [8]

CCCCCN(CCCCC)C(=O)C(CCC(=O)O)NC(=O)c1ccc(Cl)c(Cl)c1 (stereo not drawn)
inactive: outcome [1] | Potency [2] | outcome [3] | outcome [9] | Potency [4] | outcome [5] | Potency [6] | Potency [7] | Potency [8]

CCN(CC)C(=O)c1ccc(O)c(OC)c1
inactive: outcome [1] | Potency [2] | outcome [3] | outcome [9] | outcome [5] | Potency [6] | Potency [7] | Potency [8]

OCC(O)[C@@H](O)[C@H](O)[C@H](O)CO[C@H]1O[C@H](CO)[C@@H](O)[C@H](O)[C@H]1O (stereo partly drawn)
inactive: outcome [1] | Potency [2] | outcome [3] | outcome [9] | outcome [5] | Potency [6] | Potency [7] | Potency [8]

NCC[C@H](O)C(=O)N[C@@H]1C[C@H](N)[C@@H](O[C@H]2O[C@H](CN)[C@@H](O)[C@H](O)[C@H]2O)[C@H](O)[C@H]1O[C@H]1O[C@H](CO)[C@@H](O)[C@H](N)[C@H]1O
inactive: outcome [1] | Potency [2] | outcome [3] | outcome [9] | Potency [4] | outcome [5] | Potency [6] | Potency [7] | Potency [8]

C(=C(c1ccccc1)c1ccccc1)c1ccccc1
inactive: outcome [1] | Potency [2] | outcome [3] | outcome [9] | outcome [5] | Potency [6] | Potency [7] | Potency [8]

CN(C)CCOC(c1ccc(Cl)cc1)c1ccccn1 (stereo not drawn)
inactive: outcome [1] | Potency [2] | outcome [3] | outcome [9] | outcome [5] | Potency [6] | Potency [7] | Potency [8]

C#CC(O)C(CC)CCCC (stereo not drawn)
inactive: outcome [1] | Potency [2] | outcome [3] | Potency [4] | outcome [5] | Potency [7]

COc1cc(C)cc(O)c1
inactive: outcome [1] | Potency [2] | outcome [3] | Potency [4] | outcome [5] | Potency [6] | Potency [7]

NC(=O)c1c(Cl)cccc1Cl
inactive: outcome [1] | Potency [2] | outcome [3] | Potency [4] | outcome [5] | Potency [6]

N[C@@H](CS)C(=O)O
inactive: outcome [1] | Potency [2] | outcome [3] | Potency [4] | outcome [5] | Potency [6]

CC/C=C\C#N
inactive: outcome [1] | Potency [2] | outcome [3] | outcome [9] | Potency [4] | outcome [5] | Potency [6] | Potency [7] | Potency [8]

CC(=O)c1ccc(C)cc1
inactive: outcome [1] | Potency [2] | outcome [3] | Potency [4] | outcome [5] | Potency [6] | Potency [7]

CC(C)(C)CC(C)(C)N
inactive: outcome [1] | Potency [2] | outcome [3] | outcome [9] | Potency [4] | outcome [5] | Potency [6] | Potency [7] | Potency [8]

O=C(O)c1ccccc1S
inactive: outcome [1] | Potency [2] | outcome [3] | Potency [4] | outcome [5] | Potency [7] | Potency [8]

CCc1cc(S(=O)(=O)O)c2cc(C(C)C)cccc1-2
inactive: outcome [1] | Potency [2] | outcome [3] | outcome [9] | Potency [4] | outcome [5] | Potency [6] | Potency [7] | Potency [8]

CC(C)[N+](C)(C)CC(O)COc1cccc2ccccc12 (stereo not drawn)
inactive: outcome [1] | Potency [2] | outcome [3] | outcome [9] | Potency [4] | outcome [5] | Potency [6] | Potency [7] | Potency [8]
